Data taken from PubChem BioAssay (Tox21).
Results filed as inconclusive are left out. The source made the active and inactive calls. Calls come from the whole dose curve; as a rule, active = well fitted activation curve with a large enough effect in the signal ratio in the repeat runs (not every such curve was filed as active); inconclusive = weak or mixed curves, or effect the other way; inactive = flat fitted curve, though single readings scatter; the % refers to the signal ratio.

Target: Bile acid receptor (Homo sapiens) (UniProt Q96RI1)
Assay: qHTS assay to identify small molecule agonists of the farnesoid-X-receptor (FXR) signaling pathway (AID 743220)
Conditions: HEK293T FXR-UAS-bla, beta-lactamase FRET ratio, 16 h; series mostly up to 62.6 µM
Procedure, shortened: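 FXR-UAS-bla HEK 293T cells carrying a UAS-driven beta-lactamase reporter were plated for 5 h at 37C/5% CO2, then exposed to DMSO-dissolved Tox21 10K compounds for 16 h at 37C. A LiveBLAzer B/G FRET substrate was loaded for 2 h at room temperature before fluorescence reading.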

Bile acid receptor (Homo sapiens), sequence (Q96RI1 whole entry, looked up): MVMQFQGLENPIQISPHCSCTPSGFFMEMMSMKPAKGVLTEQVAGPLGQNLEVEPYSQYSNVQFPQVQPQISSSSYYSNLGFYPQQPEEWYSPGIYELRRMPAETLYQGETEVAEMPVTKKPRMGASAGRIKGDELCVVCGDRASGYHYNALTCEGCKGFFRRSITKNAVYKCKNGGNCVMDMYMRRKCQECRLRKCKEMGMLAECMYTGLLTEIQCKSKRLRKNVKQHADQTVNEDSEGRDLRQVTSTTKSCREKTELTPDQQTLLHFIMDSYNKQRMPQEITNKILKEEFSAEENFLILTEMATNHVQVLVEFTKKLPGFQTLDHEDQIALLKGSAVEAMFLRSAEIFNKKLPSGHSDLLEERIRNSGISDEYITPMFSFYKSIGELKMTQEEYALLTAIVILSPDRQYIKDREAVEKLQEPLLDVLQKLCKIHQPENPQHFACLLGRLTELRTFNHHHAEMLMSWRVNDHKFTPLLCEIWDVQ

Structure (SMILES) | outcome
CC(C)(C)c1cc(CO)cc(C(C)(C)C)c1O | inactive
CC(=O)O[C@H]1C[C@@H]2CC[C@@H]3[C@H](CC[C@@]4(C)[C@H]3C[C@H]([N+]3(C)CCCCC3)[C@@H]4OC(C)=O)[C@@]2(C)C[C@@H]1N1CCCCC1 | inactive
CC(C)CCCC(C)CCO (stereo not given) | inactive
CC(=O)NCCCS(=O)(=O)O | inactive
CCCCC(CC)(CO)CO | inactive
CCCCOC(=O)c1ccccc1C(=O)OCC(CC)CCCC (stereo not given) | inactive
CCOc1ccc2[nH]cc(C(=O)NCc3ccccc3)c(=O)c2n1 | inactive
CCCCCCCCC(CO)CCCCCC (stereo not given) | inactive
CCCCOC(O)CC (stereo not given) | inactive
CCCCc1cc2ccccc2c(OCCN(C)C)n1 | inactive
O=c1[nH]cnc2ccccc12 | inactive
N#CCc1cccc(C(F)(F)F)c1 | inactive
Nc1nc(N)c(-c2ccccc2)s1 | inactive
CNS(=O)(=O)Cc1ccc2[nH]cc(CCN(C)C)c2c1 | inactive
O=C(O)C1CCC(C(=O)O)CC1 (stereo not given) | inactive
CCN1CCC[C@H]1CNC(=O)c1c(OC)ccc(Br)c1OC | inactive
CC(C)(C)c1cc(CCC(=O)OCC(COC(=O)CCc2cc(C(C)(C)C)c(O)c(C(C)(C)C)c2)(COC(=O)CCc2cc(C(C)(C)C)c(O)c(C(C)(C)C)c2)COC(=O)CCc2cc(C(C)(C)C)c(O)c(C(C)(C)C)c2)cc(C(C)(C)C)c1O | inactive
CCOC(=O)CC(=O)c1cc(F)c(Cl)nc1Cl | inactive
C=CCCCCCC | inactive
Oc1ccc(Sc2ccc(O)cc2)cc1 | inactive
